The list is not random: actives were taken first. Their share in the collection is about 2.4%.
D2 PAM-1: D2 dopamine receptor (human) potentiation; P14416; HEK293 T-REx D2, calcium flux, EC20 dopamine potentiation; potentiation, % at 10 µM; 340,000 tested, 0.34% active; AID 485347;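 active means potentiation over 3 SD above the plate norm, cut at about 30% in these data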; further: 0% is about no effect
Target sequence (P14416 whole entry, looked up): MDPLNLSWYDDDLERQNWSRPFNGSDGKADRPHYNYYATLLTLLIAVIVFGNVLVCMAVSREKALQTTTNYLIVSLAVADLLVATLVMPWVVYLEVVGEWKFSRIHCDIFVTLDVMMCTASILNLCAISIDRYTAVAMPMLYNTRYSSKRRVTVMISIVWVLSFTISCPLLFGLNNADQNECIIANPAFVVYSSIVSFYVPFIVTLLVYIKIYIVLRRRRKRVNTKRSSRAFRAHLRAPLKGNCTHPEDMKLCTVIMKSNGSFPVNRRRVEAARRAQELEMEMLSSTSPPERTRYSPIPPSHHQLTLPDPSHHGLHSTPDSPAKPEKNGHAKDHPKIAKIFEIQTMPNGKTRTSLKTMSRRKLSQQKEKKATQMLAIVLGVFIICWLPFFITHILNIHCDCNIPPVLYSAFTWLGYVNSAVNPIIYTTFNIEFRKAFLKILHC
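Tetracycline-induced HEK293 T-REx cells force-coupled to calcium signalling expressed D2; compounds were pin-added after a 10 s baseline, read kinetically 180 s, then an EC20 dopamine challenge followed with a further 180 s calcium read.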
D2 ag-1: agonists of human D2 dopamine receptor; HEK293 T-REx D2 cells, calcium flux agonist mode; activation, % at 2 µM; 340,000 tested, 0.53% active; AID 485358;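 active means activation over 3 SD above normal in the single-dose calcium agonist read, cut at about 30% in these data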; further: 0% is about no effect
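Tetracycline-induced HEK293 Trex cells with D2 receptor force-coupled to calcium signaling, plated overnight at 30 C and loaded with no-wash calcium dye. Calcium flux read kinetically for 180 s after compound addition; responses flag agonists.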
D2 ag-2: activates the human D2 dopamine receptor. DiscoveRx PathHunter D2 beta-arrestin, luminescence, 90 min; 100% = 57 uM dopamine signal. AID 624465. activation, % (no concentration beside the values). 360,000 tested, 0.084% active; in the data active means activation above about 40%; inconclusive means between about 15% and that limit
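DiscoveRx PathHunter D2 beta-arrestin cells (2,100/well) attached overnight, then compound-stimulated 90 min at 37 C in HBSS/10 mM HEPES/0.1% Tween-20 buffer; beta-galactosidase complementation read by luminescence after 1 h at ambient temperature. Dopamine 57 uM final (EC100) as control.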
D2 antag: antagonists of human D2 dopamine receptor; P14416; HEK293 TREx D2 cells, calcium flux, dopamine EC80; inhibition, % at 10 µM; 340,000 tested, 2% active; AID 485344; in the data active means inhibition above about 30%; inactive means below that, where a call was filed; further: 0% is about no effect
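Measurement of antagonist activity uses fluorescent calcium dye in inducible HEK293 T-REx D2 cells: 10 s baseline, compound addition with 180 s read, EC80 dopamine addition with a further 180 s read.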
D2 PAM-2: potentiates the human D2 dopamine receptor allosterically. P14416. DiscoveRx D2 beta-arrestin cells, luminescence, 90 min; 100% = 57 uM dopamine signal. potentiation, % (test concentration not listed). 360,000 tested, 0.23% active; in the data active means potentiation above about 50%; inconclusive means mostly about 30% to 49%
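D2 cells co-treated with compound plus 50 nM dopamine (EC20) for 90 min at 37 deg C to detect potentiation. Beta-arrestin recruitment was read as enzyme-fragment luminescence after 1 h at ambient temperature. Full response was set by 57 uM dopamine.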
* = called active by the depositor; ? = inconclusive; · = no result given; ! = not active in a repeat.

SMILES | D2 PAM-1 | D2 ag-1 | D2 ag-2 | D2 antag | D2 PAM-2
CC(=O)Nc1ccc(-c2csc(NC(=O)CC(NC(C)=O)c3ccccc3)n2)cc1 (configuration not stated) | 36* | 0 | 0 | 4 | 2
O=C(Nc1cccc(-c2cccc(F)c2)c1)C1CCN(Cc2ccco2)CC1 | -24 | -1 | -1 | 56* | -31
O=C(CC12CC3CC(CC(C3)C1)C2)NCC(c1ccc(F)cc1)N1CCOCC1 (configuration not stated) | 3 | 3 | 1 | 40* | -4
CN1CCN(C2=Cc3ccccc3Sc3cc(F)c(F)cc32)CC1 | 0 | -2 | -4 | -24 | -43
Cc1nn(Cc2ccc(Cl)cc2)c(C)c1NC(=O)c1cc(-c2ccco2)on1 | -4 | 0 | 2 | -12 | -3
O=S1(=O)CC(O)C(NCc2ccco2)C1 (configuration not stated) | -6 | 1 | 0 | 34* | -11
CCCCCn1c(CCCNC(=O)c2cccc(C)c2)nc2ccccc21 | 1 | 0 | · | · | ·
c1ccc(CN(CC2=NCCN2)c2ccccc2)cc1 | 1 | 2 | -6 | 41*! | -17
CC1CCCC(C)N1C(=O)CN1C(=O)C(C)(C)Oc2ccc(C(=O)NC3CCCCC3)cc21 (configuration not stated) | 10 | 0 | 1 | -21 | -6
COc1cc(NC(=O)CCc2c(C)nn(-c3ccc(N4CCCCC4)nn3)c2C)cc(OC)c1OC | -11 | 1 | · | · | ·
CCOc1ccc(NC(=O)[C@@H](NC(=O)c2ccco2)C(C)C)cc1 | 2 | 2 | -4 | 39* | -10
O=C(COC(=O)/C=C/c1ccco1)NCc1ccccc1Cl | 9 | 0 | -2 | 33* | 0
O=c1[nH]cc(NCc2ccccc2)c(=O)[nH]1 | · | · | 0 | · | -10
N#CCC(=O)Nc1ccc(C(=O)OCC(=O)NCc2ccc3c(c2)OCO3)cc1 | -6 | 0 | 0 | 44* | 9
Cc1cccc(C)c1C(OCCN(C)C)C1CCCCC1 (configuration not stated) | -20 | 1 | -2 | 89* | -35
COc1ccc(OC)c2sc(NC(=O)C3CC3)nc12 | -21 | 1 | -4 | 65* | -5
O=C(Nc1ccc(OC(F)(F)F)cc1)C(Cc1ccccc1)NS(=O)(=O)c1cccc2nsnc12 (configuration not stated) | -2 | -1 | · | · | ·
CCCCC(=O)N/N=C/c1ccc(N2CCOCC2)c([N+](=O)[O-])c1 | 8 | 1 | -1 | 59* | -5
Cc1nc2ccc(Cl)cc2nc(C)/c1=N\O | 8 | 1 | 13 | -11 | 83*
CC(C)(C)NCCOc1ccc2ccccc2c1 | -21 | 3 | -2 | 45* | -11
COc1ccc(CCNC(=O)CCn2c(=O)c3ccccc3n(Cc3ccccc3C)c2=O)cc1OC | 9 | -2 | · | · | ·
Cc1cc(C)nc(OC(C(=O)O)C(OCC(C)C)(c2ccccc2)c2ccccc2)n1 (configuration not stated) | -6 | 2 | 3 | -9 | 72*
O=C(CSc1ccc2c(c1)OCCO2)Nc1cccnc1Cl | 9 | 0 | -7 | -9 | -2
CC1CN(C(=O)/C(C#N)=C2\N=C(NC(=O)c3ccccc3Cl)c3ccccc32)CC(C)O1 (configuration not stated) | 2 | 0 | · | 59* | ·
Cc1ccccc1S(=O)Cc1ccc(C(=O)NC2CCN(Cc3ccccc3)CC2)o1 (configuration not stated) | -20 | 1 | -4 | 44* | -33
SMILES | D2 PAM-1 | D2 ag-1 | D2 ag-2 | D2 antag | D2 PAM-2
Cc1ccc(-c2csc(N3CCN(c4cc5c(cc4Cl)nc(-c4ccncc4)n5CCN4CCCCC4)CC3)n2)cc1 | 5 | 0 | -2 | 4 | -12
CCOC(=O)Cn1nc(-c2ccccc2)c2ccccc2c1=O | -4 | -1 | -1 | -3 | -11
CCn1cnc2cc(NC(=O)c3ccc(C)cc3)ccc21 | 4 | 1 | 3 | 32* | -6
CCCCOC(=O)/C(=C/C=C/c1ccccc1)NC(=O)c1ccccc1 | · | 0 | 0 | 11 | -9
N/C(=N\N=C/c1ccc(Br)cc1)N/N=C\c1ccc(Br)cc1 | -3 | 0 | -2 | 1 | -14
O=C1CC(N2CCOCC2)C(=O)N1Cc1ccc(N2CCCC2=O)cc1 (configuration not stated) | -3 | 1 | 1 | 18 | -2
C=CCc1cccc(/C=N/NC(=O)CCCNc2ccc(C)cc2)c1O | -15 | -1 | -4 | -18 | -27
O=C(N/N=C/C(Br)=C/c1ccccc1)c1ccc([N+](=O)[O-])cc1 | -9 | 0 | 4 | 39* | -20
CC(C)Cc1nnc(NC(=O)CCC(=O)Nc2ccc(Cl)cc2)s1 | -4 | 0 | -2 | 19 | -17
COc1ccc(CN2CCN(Cc3ccccc3F)CC2)c(OC)c1 | -4 | -2 | -4 | 5 | -16
COc1cc(C(=O)NCC(=O)N/N=C/c2ccc(-c3cccc([N+](=O)[O-])c3)o2)cc(OC)c1OC | -24 | -1 | -6 | 50* | -12
CCc1ccc2oc(-c3cccc(NC(=O)C(C)(C)Oc4ccc(Br)cc4)c3)nc2c1 | 21 | 1 | · | · | ·
O=C(CNCc1ccco1)Nc1ccccc1-n1cccc1 | 12 | 0 | 0 | 38* | -4
Cc1ccc(S(=O)(=O)N(C)C)cc1NC(=S)NC(C)CCC(C)C (configuration not stated) | -25 | 0 | -3 | 77* | -37
CCOC(=O)C1(C)CCN1C(=O)c1cccc(Cl)c1 (configuration not stated) | · | · | 42* | · | 4
O=C(C1CCCN(Cc2ccc3c(c2)OCO3)C1)N1CCCC1 (configuration not stated) | 1 | 0 | -1 | -13 | -4
CCOc1ccccc1NC(=O)CN1C(=O)COc2ccc(S(=O)(=O)N3CCOCC3)cc21 | -2 | 0 | -2 | 36* | -16
COc1cccc(CNC(=O)C(=O)NCC(c2ccco2)S(=O)(=O)c2ccccc2)c1 (configuration not stated) | 24 | -3 | · | · | ·
CCCN1CCN(c2nc(-c3cccs3)nc3ccccc23)CC1 | -15 | -1 | -2 | 37* | -43
CCOc1cc(C(=O)NCCN2CCOCC2)cc(OCC)c1OCC | 42* | -2 | -3 | 18 | -13
COc1ccc(N2CCN(CC(O)COc3ccc(F)cc3)CC2)cc1 (configuration not stated) | 0 | 0 | 0 | -13 | -13
Cc1cc(-c2ccc(S(=O)(=O)Nc3ccc(Br)c(C)c3)s2)on1 | -8 | 0 | · | · | ·
COc1ccc(Nc2oc(-c3ccc(COc4ccccc4C)o3)nc2C#N)cc1 | 12 | 1 | · | · | ·
Cc1ccc2nc(SCC(=O)Nc3ccc(C)c(Cl)c3)nc(=O)n2c1 | 11 | -1 | 0 | 35* | -8
CCOC(=O)c1c(NC(=O)CSc2cn(CCNC(=O)c3ccc(OC)c(OC)c3)c3ccccc23)sc2c1CCC2 | -3 | 0 | · | · | ·
COc1ccc2c(C#N)c3ccccn3c2c1 | -2 | 4 | 7 | -2 | 70*
Oc1ccccc1N1CCN(Cc2ncc(-c3ccccc3)o2)CC1 | -35 | 1 | -3 | 57* | -15
COc1ccc(-n2nc(C(=O)Nc3ccc(C)cn3)c3c4ccccc4n(C)c3c2=O)cc1 | 0 | 0 | · | · | ·

Screening data from PubChem BioAssay.
